Records with an inconclusive call do not appear. Calls of active or inactive are those of the source. Calls come from the whole dose curve; as a rule, active = well fitted inhibition curve with a large enough effect; inconclusive = small, poorly fitted or top-dose-only effect; inactive = flat fitted curve, though single readings scatter.

Data on 39 compounds can be found in PubChem BioAssay (NCATS).

One experiment relates to HEK293. The experiment is described as follows: Cytotoxic Profiling of Annotated Libraries Using Quantitative High-Throughput Screening (AID 1296008). Note: nearly all actives have a fitted effect of over 60% in size. The settings on record: Five cell lines viability, CellTiter-Glo ATP luminescence, 48-72 h; max response: hits give low values. The method, boiled down:
(§1)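 Cytotoxicity was measured as CellTiter-Glo ATP luminescence, read after 10 min at room temperature. Compound treatment of the cells lasted 48 or 72 hr at 37 degrees Celsius in a qHTS format.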
For `CC(C)=CC/C=C(/C)[C@H]1CC[C@]2(C)[C@@H]1[C@H](O)CC1[C@@]3(C)CC[C@H](O)C(C)(C)[C@@H]3[C@@H](O[C@@H]3O[C@H](CO)[C@@H](O)[C@H](O)[C@H]3O[C@@H]3O[C@@H](C)[C@H](O)[C@@H](O)[C@H]3O)C[C@]12C` (stereo not given in full), the call was inactive. `OC[C@H]1O[C@@H](Oc2cc(O)cc(/C=C/c3ccc(O)cc3)c2)[C@H](O)[C@@H](O)[C@@H]1O`: the compound was called inactive. In the case of `CC(C)=CCc1ccc(Oc2c(O)cc(C)cc2CO)c(C(=O)O)c1O`, the compound was classed as inactive. Turning to `CC(=O)N(O)CCCCCN1C(=O)CCC1=O`, the result was inactive.

Take `CC(C)NC[C@H](O)COc1ccc(CCOCC2CC2)cc1`: the compound was classed as inactive.

In the case of `C=CCc1ccc(O[C@@H]2O[C@H](CO)[C@@H](O)[C@H](O)[C@H]2O)c(OC)c1`, the call was inactive.

Another experiment deals with HaCat. The experiment is described as above. Conditions: Five cell lines viability, CellTiter-Glo ATP luminescence, 48-72 h; max response: hits give low values. The method, boiled down:
as §1
For orientation: Cellular ATP, detected with luciferase, serves as a proxy for viable cell number.
Take `CC12CCC3C(C)(C)C(O)CCC3(C)C1Cc1c(oc(C(=O)O)cc1=O)O2` (stereo not given): the compound was called inactive. Still for that read-out and setting: then `Cc1cc(O)cc(Oc2cc(C)c(C(=O)O)c(O)c2)c1`, with “inactive”; and `C[C@@H]1O[C@@H](O[C@@H]2[C@@H](O)[C@H](O[C@@H]3[C@@H](O)[C@@H](O)[C@H](O[C@H]4[C@H](OC(=O)[C@]56CCC(C)(C)C[C@H]5C5=CCC7[C@@]8(C)C[C@H](O)[C@H](O[C@@H]9O[C@@H](C)[C@H](O)[C@@H](O)[C@H]9O)[C@@](C)(CO)C8CC[C@@]7(C)[C@]5(C)C[C@H]6O)O[C@H](C)[C@H](O)[C@@H]4O)O[C@H]3C)OC[C@H]2O)[C@H](O)[C@H](O)[C@H]1O` (stereo not given in full), with “inactive”. Same read-out and setting: then `CC1CCC2(O1)C(C)(C)CC(O[C@@H]1O[C@H](CO[C@@H]3OC[C@](O)(CO)[C@H]3O)[C@@H](O)[C@H](O)[C@H]1O)CC2(C)O` (stereo not given in full), with “inactive”; and `C[C@@]12C[C@]3(O)O[C@H](O1)[C@]1(COC(=O)c4ccccc4)[C@H]3C[C@@]12O[C@@H]1O[C@H](COC(=O)c2ccccc2)[C@@H](O)[C@H](O)[C@H]1O`, with “inactive”; and `C=C1CC[C@H]2[C@@H](/C=C(\C)C(=O)[C@@]3(OC(C)=O)C[C@H](C)[C@H](OC(C)=O)[C@@H]3[C@H]1OC(C)=O)C2(C)C`, with “inactive”. With `NCc1c[nH]c(=S)n1C1CCc2c(F)cc(F)cc2C1` (stereo not given), the result was inactive.

`C/C=C/C1=CC2=CC(=O)C(C)(O)C(OC(=O)c3c(C)cc(O)cc3O)C2CO1` (stereo not given): the call was inactive. Regarding `O=C1NC(=Nc2ccccc2F)S/C1=C\c1ccc(C(=O)O)cc1`, the result was inactive. As to `C=C[C@H]1[C@H](O[C@@H]2O[C@H](CO[C@@H]3OC[C@](O)(CO)[C@H]3O)[C@@H](O)[C@H](O)[C@H]2O)OC=C2C(=O)OCC[C@H]21`, the compound was called inactive. Turning to `CNC(=O)O[C@H]1COc2ccc(N3CCN(C4COC4)CC3)cc2[C@@H]1NC(=O)c1ccc(F)cc1`, the outcome was inactive. Turning to `CC(=O)[C@@H]1CC[C@]2(C(=O)O)CC[C@]3(C)C(CCC4[C@@]5(C)CC[C@H](O)C(C)(C)C5CC[C@]43C)C12` (stereo not given in full), the outcome was inactive. Same read-out and setting: then `O=C(NCC(=O)N1CC[C@H](NC2CCC(O)(c3ccc(-c4ncccn4)cn3)CC2)C1)c1cccc(C(F)(F)F)c1` (stereo not given in full), with “inactive”. On to `COC(=O)C[C@@H]1C(C(=O)O)=CO[C@@H](O[C@@H]2O[C@H](CO)[C@@H](O)[C@H](O)[C@H]2O)/C1=C\COC(=O)/C=C\c1ccccc1`, for which the result was inactive. Same read-out and setting: then `CC(=O)NCCCCn1c2c(c3ccccc31)C(=O)NCC2`, with “inactive”. Take `COC(=O)C1C(c2ccc(O)cc2)C(C(=O)OC)C1c1ccc(O)cc1` (stereo not given): the compound was classed as inactive. Turning to `CC(=O)N1c2ccccc2C2(O)CC3C(=O)NC(CC(C)C)C(=O)N3C12` (stereo not given), the outcome was inactive. For the compound `CC(C)C1=CC2=CCC3[C@](C)(CCC[C@@]3(C)C(=O)O)C2CC1O` (stereo not given in full), the result was inactive. In the case of `C[C@@H]1O[C@@H](OC[C@H]2O[C@@H](OCCc3ccccc3)[C@H](O)[C@@H](O)[C@@H]2O)[C@H](O)[C@H](O)[C@H]1O`, the compound was called inactive. As to `OCCc1ccc(O[C@@H]2O[C@H](CO)[C@@H](O)[C@H](O)[C@H]2O)c(O)c1`, the call was inactive. Regarding `C/C=C(\C)C(=O)OC[C@H]1O[C@H](O[C@H]2O[C@H](CO)[C@@H](OC(=O)/C(C)=C/C)[C@H](O)[C@H]2O[C@@H]2O[C@H](CO)[C@@H](O)[C@H](O)[C@H]2O)[C@H](O[C@@H]2O[C@H](CO)[C@@H](O)[C@H](O)[C@H]2O)[C@@H](O)[C@@H]1O`, the call was inactive.

In the case of `COc1cc([C@H]2OC[C@]3(OC(C)=O)[C@@H](c4ccc(O[C@@H]5O[C@H](CO)[C@@H](O)[C@H](O)[C@H]5O)c(OC)c4)OC[C@H]23)ccc1O`, the compound was called inactive. The same measure, in the same setting: for `CCn1nnnc1NCc1ccc(C(C)C)cc1` the value was “inactive”; for `C=C1C[C@]23C[C@H]1CC[C@H]2[C@]1(C)CCC[C@@]2(CO)C(=O)O[C@H]([C@H]21)[C@@H]3O`, “inactive”. For `CC(=O)O[C@@H]1C[C@]2(C)[C@@]3(CCC4[C@@]5(C)CC[C@H](O[C@@H]6O[C@H](C(=O)O)[C@@H](O)[C@H](O[C@@H]7O[C@H](CO)[C@H](O)[C@H](O)[C@H]7O[C@@H]7O[C@@H](C)[C@H](O)[C@@H](O)[C@H]7O[C@@H]7OC[C@](O)(CO)[C@H]7O)[C@H]6O[C@@H]6O[C@H](CO)[C@H](O)[C@H](O)[C@H]6O)C(C)(C)C5CC[C@]42C)O[C@@H](O)[C@]12C3CC(C)(C)[C@@H](OC(=O)/C=C/c1ccc(O)c(O)c1)[C@@H]2OC(=O)/C=C/c1ccccc1` (stereo not given in full), the call was inactive. For the compound `CC(C)CC(=O)OC[C@H]1O[C@@](COC(=O)CC(C)C)(O[C@H]2O[C@H](CO)[C@@H](O)[C@H](O)[C@H]2O)[C@@H](OC(=O)CC(C)C)[C@@H]1OC(=O)CC(C)C`, the compound was classed as inactive. On to `NC(=O)c1cccc(-c2cc(O)cc(OC(=O)NC3CCCCC3)c2)c1`, for which the compound was called inactive. On to `CC1(C)CC(=O)N(CCCCN2CCN(c3ncccn3)CC2)C(=O)C1`, for which the result was inactive.

Take `C[C@H](NCc1ccc(OCc2ccccc2F)cc1)C(N)=O`: the outcome was inactive. As for `C[C@@H]1C(=O)O[C@H]2CC34[C@H]5C[C@@H](C(C)(C)C)C36[C@@H](OC(=O)[C@@H]6O)OC4(C(=O)O5)[C@]21O` (stereo not given in full), the outcome was inactive. Consider `CC1CCC2(NC1)OC1C(=O)C3C4CCC5CC(O[C@@H]6O[C@H](CO)[C@@H](O)[C@H](O)[C@H]6O[C@@H]6O[C@@H](C)[C@H](O)[C@@H](O)[C@H]6O)CCC5(C)C4CCC3(C)C1C2C` (stereo not given in full), for which the result was inactive. Regarding `Cc1nn(C)c(COc2ccc(N3CCN(S(=O)(=O)N(C)C)CC3)cc2)c1-c1cccc2c(CCCOc3cccc4ccccc34)c(C(=O)O)n(CCN3CCOCC3)c12`, the compound was classed as inactive. With `C/C=C(\C)C(=O)O[C@H]1[C@H](O)[C@]2(COC(C)=O)[C@H](O)C[C@]3(C)C(=CCC4[C@@]5(C)CC[C@H](O[C@@H]6O[C@H](C(=O)O)[C@@H](O[C@@H]7O[C@H](CO)[C@@H](O)[C@H](O)[C@H]7O)[C@H](O)[C@H]6O[C@@H]6O[C@H](CO)[C@@H](O)[C@H](O)[C@H]6O)[C@](C)(CO)C5CC[C@]43C)[C@@H]2CC1(C)C` (stereo not given in full), the result was inactive. As to `CC(C)=CC/C=C(/C)[C@H]1CC[C@]2(C)[C@@H]1[C@H](O)CC1[C@@]3(C)CC[C@H](O)C(C)(C)[C@@H]3[C@@H](O[C@@H]3O[C@H](CO)[C@@H](O)[C@H](O)[C@H]3O[C@@H]3O[C@@H](C)[C@H](O)[C@@H](O)[C@H]3O)C[C@]12C` (stereo not given in full), the outcome was inactive. Still for that read-out and setting: then `OC[C@H]1O[C@@H](Oc2cc(O)cc(/C=C/c3ccc(O)cc3)c2)[C@H](O)[C@@H](O)[C@@H]1O`, with “inactive”; and `CC(C)=CCc1ccc(Oc2c(O)cc(C)cc2CO)c(C(=O)O)c1O`, with “inactive”.

`CC(=O)N(O)CCCCCN1C(=O)CCC1=O`: the compound was classed as inactive. The same measure, in the same setting: for `CC(C)NC[C@H](O)COc1ccc(CCOCC2CC2)cc1` the value was “inactive”. For `C=CCc1ccc(O[C@@H]2O[C@H](CO)[C@@H](O)[C@H](O)[C@H]2O)c(OC)c1`, the call was inactive.
